Out of some 3,400 compounds screened, about 160 (4.7%) were called active. Only a sample is shown. Measured potencies and affinities stand elsewhere. Values without a mark were called inactive.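 Rule for the calls: active = fitted curve reaches 30% activation at a concentration no higher than the top valid tested dose, luminescence rising; inconclusive = no clear call, values can overlap the other calls; inactive = signal moving opposite to the expected increase, plus the rest.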

A short description of the experiment: TCF/LEF reporter activation in neural progenitors – cell-based, iPS-derived NPC, luciferase, Wnt3a, cherry-pick, dose response (AID 1053144).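 Note: Wnt3a stimulus is conditioned medium from Wnt3a-transfected mouse L cells at 5% in well; 0% = neutral control wells and 100% = CHIR-99021 positive control wells.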 Particulars: Wnt3a EC25, 24 h; series mostly up to 26 µM; activation: at the top concentration.
Regarding `Cc1onc(C(=O)Nc2sc3c(c2C#N)CCCC3)c1[N+](=O)[O-]`, the “activation” value was 3.37%.
As for `Cc1cc(NC(=O)c2cccc(F)c2)ncc1NC(=O)c1ccco1`, the “activation” value was 5.89%.
The figure for `O=C(/C=C/C=C/c1ccccc1)c1ccco1` is 19.1%; for `Cc1ccc(N/C=C/C(=O)c2ccco2)c(O)c1` it is 12.8%; for `Cc1ccnc(NC(=O)c2cc3cc(F)ccc3s2)c1` it is 5.25%.
On to `Cc1ccc(NC(=O)c2cc(-c3cccs3)on2)cc1C`, for which the “activation” value was 9.24%.
As for `CC(C)NC(=O)c1cc(-c2cccs2)on1`, the “activation” value is 21.6%.
In the case of `CCc1cc(CNC(=O)CCc2nnc(CCCc3ccccc3)o2)on1`, the “activation” value was 12%.
In the case of `O=C(NC(=O)c1ccc(F)cc1F)Nc1ccc(Cl)cc1`, the “activation” value was 17.1%.
Consider `Nc1ccc(O)c2c(=O)cc(-c3ccccc3Cl)oc12`, for which the “activation” value is 7.45%.
The figure for `CCCOc1ccc(-c2csc3nc[nH]c(=O)c23)cc1` is 4.45%; for `COc1ccc2[nH]c(-c3ccccc3)cc2c1` it is 6.06%.
As to `COc1ccc2cc(CCNC(=O)c3cccs3)c(=O)[nH]c2c1`, the “activation” value was 9.16%.
As to `Cc1ccc(CONC(=O)c2ccc(C)cc2)cc1`, the “activation” value is 8.43%.
The figure for `COc1ccc(N=Nc2ccc(N)nc2N)cc1` is 12.9%; for `Nc1ccc(N=Nc2ccccc2)c(N)n1` it is 12.5%.
On to `CCOC(=O)C1(Cc2ccccc2)CCCN(C(=O)COc2ccccc2OC)C1` (stereo not given), for which the “activation” value is 9.49%.
In the case of `Cn1c(SCC(=O)c2ccccc2)nnc1-c1ccccn1` it was 11.4%.
In the case of `Cn1c(SCc2ccccc2F)nnc1-c1ccccn1`, the “activation” value was 13.6%.
Consider `Cc1ccc(NC(=O)C(=O)NCCCN2CCCC2=O)cc1`, for which the “activation” value is 6.01%.
The figure for `COc1cccc2cc(-c3nc4ccccc4o3)c(=O)oc12` is 6.12%.
In the case of `COc1ccc2oc(=O)c(-c3nc4ccccc4o3)cc2c1` it was 16.9%.
The figure for `N/C(=N\OC(=O)c1cccs1)c1ccc(Cl)cc1` is 10.6%; for `O=C(Nc1ccccc1)Nc1nnc(-c2ccccc2)s1` it is 8.64%; for `COc1ccc(C(C(=O)NC2CCCC2)n2c(C3CCN(C(C)=O)CC3)nc3ccccc32)cc1` (stereo not given) it is 16.6%.
`c1ccc2c(c1)Cc1cc3ccccc3nc1-2`: the “activation” value is 15.7%.
As to `O=C(/C=C/c1ccc(N2CCOCC2)cc1)c1ccccc1`, the “activation” value was 5.79%.
For the molecule `O=C(O)c1ccc2c(c1)C(=O)N(c1ccc(C(=O)OCC(=O)c3ccccc3)cc1)C2=O`, the “activation” value was 7.5%.
The figure for `CCC(C)C(=O)Nc1nc2ccc(OC)cc2s1` (stereo not given) is 11.1%; for `CC(=O)Nc1nonc1NC(=O)c1ccc(C(C)(C)C)cc1` it is 6.59%.
The figure for `CCCCn1c(CN2CCN(C(=O)OCC)CC2)nc2c1c(=O)n(C)c(=O)n2C` is 1.14%; for `Cc1ccc(-c2noc(-c3ccccc3F)n2)cc1` it is 7.61%; for `Fc1ccccc1-c1nc(-c2ccccc2)no1` it is 4.1%.
For `Cc1ccc(OCc2cc(C(=O)NCC(C)(C)N3CCOCC3)no2)cc1C`, the “activation” value was 13.3%.
As to `NC(=O)CSc1nnc(NC(=O)c2ccc3ccccc3c2)s1`, the “activation” value is 8.39%.
In the case of `CC1CCN(C(=O)CSc2nc3ccccc3s2)CC1` it was 7.04%.
In the case of `NC(=O)c1c(NC(=O)c2ccccc2)sc2c1CCC2` it was 9.7%.
With `CC1CCC2(CC1)NC(=O)N(CC(=O)Nc1sc3c(c1C(N)=O)CCC3)C2=O` (stereo not given), the “activation” value was 5.23%.
The figure for `CN1CCN(c2ccc(NC(=O)c3ccc(-c4ccccc4F)o3)cc2)CC1` is 13.4%; for `CCn1c(SCC(=O)c2ccccc2)nnc1-c1cnccn1` it is 9.13%.
The figure for `Cn1c(SCC(=O)c2ccccc2)nnc1-c1ccc(O)cc1` is 13%; for `O=C(Nc1nnc(C2CCCCC2)s1)c1cccs1` it is 4.29%; for `Cc1ccnc(N/C=C/C(=O)c2ccc(Br)cc2)c1` it is 3.27%.
The figure for `Nc1ccc(-c2nc3ccc([N+](=O)[O-])cc3[nH]2)cc1` is 18.3%; for `Cc1nc2ccc(-c3nc4cc(N)ccc4o3)cc2[nH]1` it is 3.55%.
For `CCCOc1ccc(C(=O)Nc2ccc3c(c2)OCO3)cc1`, the “activation” value was 13.3%.
In the case of `CC1CCC(NC(=O)c2cccn2C)CC1` (stereo not given) it was 2.89%.
In the case of `C=C(C)CNC(=O)CCc1nnc(Cc2cccc(C(F)(F)F)c2)o1` it was 17%; in that of `O=C(COc1ccc2c(c1)OCO2)Nc1ccccc1F`, 8.94%.
Consider `O=C(NCC(c1ccco1)N1CCCC1)c1cc(=O)[nH]c2ccccc12` (stereo not given), for which the “activation” value is 0.695%.
In the case of `O=C(O)c1ccccc1SCc1cn2cc(Cl)ccc2n1` it was 9.86%.
The figure for `CCOC(=O)/C(=C/c1ccc(OC(=O)c2ccncc2)cc1)C(C)=O` is 2.42%; for `COc1ccc(NC(=O)c2ccc3c(c2)N(C)CCS3)cc1` it is 8.32%.
The figure for `CN1CCSc2ccc(C(=O)Nc3ccc(Cl)cc3)cc21` is 12.8%; for `Cc1ccc2c(c1)c1c(n2C)-c2[nH]ncc2CC1` it is 8.88%; for `COC(=O)c1nn(-c2ccc(C)cc2)c2nnc(Cc3ccccc3)c(=O)n12` it is 1.09%.
As to `O=C(Nc1ccc(Cl)cc1)c1ccco1`, the “activation” value was 6.38%.
Consider `COC(=O)c1ccc(NC(=O)c2ccco2)cc1`, for which the “activation” value is 24.7%.
Regarding `COc1ncccc1-c1nnn(-c2ccccc2)n1`, the “activation” value is 8.3%.
In the case of `CC(=O)NC(CC(=O)NNC(=O)COc1c(C)cccc1C)c1ccccc1` (stereo not given) it was -0.753%; in that of `Cc1cc(NC(=O)c2ccccc2)ncc1NC(=O)c1ccco1`, 6.34%.
The figure for `CSc1nccc(N/N=C/c2ccccc2)n1` is 9.49%; for `O=C(NC1CCCC1)c1cc(-c2ccc(Cl)cc2)on1` it is 13.5%.
In the case of `O=c1c2ccccc2oc2ccc(NCCCn3ccnc3)cc12`, the “activation” value was 0.761%.
As to `COc1ccc(C(=O)c2c[nH]c(C(=O)NCCCn3ccnc3)c2)cc1`, the “activation” value was 2.91%.
In the case of `O=C(c1cc(-c2ccccc2)on1)N1CCCCCC1` it was 13.4%; in that of `O=C(NCc1cccs1)c1cc(-c2ccc(O)cc2)on1`, 9.8%.
In the case of `O=C(NC1CCCCC1)c1cc(-c2cccs2)on1`, the “activation” value was 6.56%.
The figure for `CC(C)(C)c1cccc(N/C(=C\C(=O)c2ccccc2)c2ccccc2)c1` is -2.87%; for `CC(=O)c1ccc(OCc2ccccc2)c(C)c1O` it is 6.75%; for `O=C(Nc1nnc(-c2ccco2)s1)C1CC1` it is 4.36%.
The figure for `COc1cccc(N=c2oc3ccccc3cc2-c2nc3ccccc3[nH]2)c1` is -4.17%.
In the case of `O=C(Nc1ccc(Br)cn1)c1ccc(Cl)s1` it was 2.47%; in that of `Cc1cc(C(=O)Nc2ccc(Br)cn2)sc1C`, 8.02%; in that of `CC(=O)c1cc(F)ccc1OCC(=O)Nc1ccc2c(c1)OCO2`, 8%.
In the case of `O=S(=O)(c1cccs1)N1CCCc2cccc(O)c21`, the “activation” value is 8.4%.
The figure for `COc1cccc(OCc2cc(C(=O)N3CCN(c4ccccc4OC)CC3)no2)c1` is 6.95%; for `O=C(O)COn1c(-c2ccccc2)nc2ccc([N+](=O)[O-])cc21` it is 8.93%; for `Cc1ccnc(SCc2cc(=O)c(OC(=O)c3ccc(Br)o3)co2)n1` it is 7.99%.
Take `O=C(/C=C/c1ccccc1)NC(=O)c1ccccc1O`: the “activation” value is 5.83%.
The figure for `O=C(/C=C/c1cc2ccccc2o1)c1ccccc1O` is 9.57%; for `O=C(/C=C/c1ccc2c(c1)OCO2)c1ccc[nH]1` it is 6.1%.
The figure for `COc1ccc(/C=C/C(=O)c2cc3c(cc2N)OCO3)cc1` is 6.99%; for `O=C(N/N=C/c1ccc(N2CCOCC2)cc1)c1cccs1` it is 8.99%.
In the case of `CCc1sc(C(=O)N2CCc3ccccc32)cc1C` it was 3.85%; in that of `CC(C)[C@H](NC(=O)OCc1ccccc1)C(=O)OCC(=O)c1ccccc1`, 4.59%.
`COc1cc(/C=C/C(=O)N2C(=O)c3cccc(N)c3C2=O)cc(OC)c1OC`: the “activation” value is -6.94%.
In the case of `Cc1ccc(NC(=O)c2ccccc2NC(=O)Cc2ccccc2)cc1` it was 7.38%; in that of `COc1ccc(NC(=O)c2cc3ccccc3cc2O)cc1`, 12.5%; in that of `Cc1cnc(C(=O)Nc2ccc(C(C)C)cc2)cn1`, 12.2%.
In the case of `COc1cc2ccccc2cc1C(=O)Nc1ccc(O)cc1`, the “activation” value was 8.68%.
For the molecule `Cc1cc(C)n(-c2nnc3c4ccccc4n(C)c3n2)n1`, the “activation” value was 16.2%.
For `O=C(Nc1ccc2c(c1)OCO2)c1ccc(CO)cc1`, the “activation” value was 6.96%.
Regarding `CCOC(=O)CSc1nc2ccccc2c(=O)n1NC(=O)c1ccccc1`, the “activation” value was 15%.
In the case of `c1cncc(CSc2ccc(-c3ccc4c(c3)OCO4)nn2)c1` it was 7.68%.
